Results filed as inconclusive are left out. A call without a number means that no potency is given here. Calls of active or inactive are those of the source. Calls follow the shape of the dose curve; as a rule, active = well fitted curve in the direction sought with a large enough effect in the repeat runs; inconclusive = weak or mixed curves; inactive = no such curve, though single readings can be large; an effect the other way counts as inactive or inconclusive.
What was measured:
[1] = target: Cytochrome P450 2D6 (Homo sapiens) (UniProt P10635); assay: Cytochrome P450 Family 2 Subfamily D Member 6 (CYP2D6) small molecule antagonists: luciferase reporter qHTS assay (AID 1671196); also: potency is read from the fitted curve at half-maximal effect
Cytochrome P450 2D6 (Homo sapiens), sequence (P10635 whole entry, looked up): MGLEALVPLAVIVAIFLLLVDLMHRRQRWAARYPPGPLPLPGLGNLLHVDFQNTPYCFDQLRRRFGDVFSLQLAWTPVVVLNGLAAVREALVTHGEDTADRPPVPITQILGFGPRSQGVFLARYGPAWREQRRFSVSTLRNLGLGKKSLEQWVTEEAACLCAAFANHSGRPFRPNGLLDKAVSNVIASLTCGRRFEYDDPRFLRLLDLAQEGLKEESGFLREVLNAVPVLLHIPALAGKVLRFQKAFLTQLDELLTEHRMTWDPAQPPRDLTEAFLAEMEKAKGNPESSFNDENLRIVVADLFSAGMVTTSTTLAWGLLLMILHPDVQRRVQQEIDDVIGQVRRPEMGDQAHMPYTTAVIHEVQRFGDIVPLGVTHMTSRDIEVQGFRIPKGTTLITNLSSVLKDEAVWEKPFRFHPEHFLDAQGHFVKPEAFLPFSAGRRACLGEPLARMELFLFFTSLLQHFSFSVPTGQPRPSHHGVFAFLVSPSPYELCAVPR
How it was run: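 P450-Glo format: CYP2D6 converts a proluciferin substrate to luciferin in an NADPH-driven reaction lasting 1 h at room temperature. Light output, proportional to CYP2D6 activity, reflects interference by test chemicals.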

[2] = target: Cytochrome P450 2C9 (Homo sapiens) (UniProt P11712); assay: Cytochrome P450 Family 2 Subfamily C Member 9 (CYP2C9) small molecule antagonists: luciferase reporter qHTS assay (AID 1671198); also: potency is read from the fitted curve at half-maximal effect
Cytochrome P450 2C9 (Homo sapiens), sequence (P11712 whole entry, looked up): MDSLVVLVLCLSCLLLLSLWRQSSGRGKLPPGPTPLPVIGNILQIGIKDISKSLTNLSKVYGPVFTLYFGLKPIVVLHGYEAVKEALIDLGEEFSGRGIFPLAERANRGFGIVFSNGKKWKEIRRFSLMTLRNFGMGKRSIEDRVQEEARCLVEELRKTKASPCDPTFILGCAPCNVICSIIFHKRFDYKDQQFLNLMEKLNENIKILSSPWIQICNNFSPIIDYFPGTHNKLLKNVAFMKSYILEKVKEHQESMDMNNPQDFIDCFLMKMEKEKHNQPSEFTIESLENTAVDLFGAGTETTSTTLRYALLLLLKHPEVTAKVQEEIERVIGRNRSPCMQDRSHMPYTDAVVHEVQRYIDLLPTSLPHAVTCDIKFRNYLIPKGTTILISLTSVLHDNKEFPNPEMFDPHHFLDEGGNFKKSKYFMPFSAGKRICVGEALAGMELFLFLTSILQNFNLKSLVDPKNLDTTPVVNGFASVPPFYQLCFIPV
How it was run: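 P450-Glo proluciferin substrate with CYP2C9 enzyme; 10 min RT preincubation, then NADPH regeneration 1 h at 37C; luciferin detection reagent 20 min RT, luminescence in relative luminescence units.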

[3] = target: Cytochrome P450 1A2 (Homo sapiens) (UniProt P05177); assay: Cytochrome P450 Family 1 Subfamily A Member 2 (CYP1A2) small molecule antagonists: luciferase reporter qHTS assay (AID 1671199); also: potency is read from the fitted curve at half-maximal effect
Cytochrome P450 1A2 (Homo sapiens), sequence (P05177 whole entry, looked up): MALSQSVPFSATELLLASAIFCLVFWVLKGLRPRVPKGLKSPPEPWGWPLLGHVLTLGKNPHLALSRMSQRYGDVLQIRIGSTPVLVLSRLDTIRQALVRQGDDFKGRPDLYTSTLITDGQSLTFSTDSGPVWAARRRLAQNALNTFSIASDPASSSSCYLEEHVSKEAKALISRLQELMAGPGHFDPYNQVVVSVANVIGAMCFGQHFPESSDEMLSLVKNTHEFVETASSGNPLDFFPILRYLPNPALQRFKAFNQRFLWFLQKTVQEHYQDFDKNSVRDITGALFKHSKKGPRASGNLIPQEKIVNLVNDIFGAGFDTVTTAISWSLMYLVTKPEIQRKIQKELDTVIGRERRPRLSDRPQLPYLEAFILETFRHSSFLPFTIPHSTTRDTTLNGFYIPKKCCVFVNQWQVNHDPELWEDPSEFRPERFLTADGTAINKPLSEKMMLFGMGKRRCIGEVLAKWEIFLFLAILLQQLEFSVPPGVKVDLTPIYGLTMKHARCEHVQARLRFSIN
How it was run: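 Inhibition of CYP1A2 conversion of proluciferin to luciferin, detected by luminescence. Reaction run 1 h at room temperature with NADPH regeneration after brief compound preincubation.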

[4] = target: Cytochrome P450 3A4 (Homo sapiens) (UniProt P08684); assay: Cytochrome P450 Family 3 Subfamily A Member 4 (CYP3A4) small molecule antagonists: luciferase reporter qHTS assay (AID 1671201); also: potency is read from the fitted curve at half-maximal effect
Cytochrome P450 3A4 (Homo sapiens), sequence (P08684 whole entry, looked up): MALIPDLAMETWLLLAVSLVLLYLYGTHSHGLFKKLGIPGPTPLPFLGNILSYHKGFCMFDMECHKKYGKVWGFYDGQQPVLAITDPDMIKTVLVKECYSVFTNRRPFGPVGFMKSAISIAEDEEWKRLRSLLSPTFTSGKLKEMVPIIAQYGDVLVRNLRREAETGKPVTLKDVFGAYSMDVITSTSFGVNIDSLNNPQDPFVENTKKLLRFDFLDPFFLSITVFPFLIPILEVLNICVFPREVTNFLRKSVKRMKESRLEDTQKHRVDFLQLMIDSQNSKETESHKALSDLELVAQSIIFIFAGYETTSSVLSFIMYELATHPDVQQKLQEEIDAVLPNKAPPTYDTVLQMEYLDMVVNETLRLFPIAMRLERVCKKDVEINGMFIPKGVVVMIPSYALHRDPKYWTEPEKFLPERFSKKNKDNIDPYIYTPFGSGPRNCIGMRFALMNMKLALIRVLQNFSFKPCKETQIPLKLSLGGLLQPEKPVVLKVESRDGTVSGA
How it was run: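 Relative luminescence units after 20 min with luciferin detection reagent served as read-out. Beforehand, CYP3A4 turned over a proluciferin substrate for 1 h at room temperature with NADPH regeneration, following 10 min compound preincubation.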

[5] = target: Voltage-gated inwardly rectifying potassium channel KCNH2 (Homo sapiens) (UniProt Q12809); assay: Human Ether-a-go-go-Related Gene (hERG) channel small molecule antagonists: fluorescence cell-based qHTS assay (AID 1671200);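 also: hERG-expressing U2OS cells given a thallium stimulus after FluxOR II dye loading; series mostly up to about 77 µM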
Voltage-gated inwardly rectifying potassium channel KCNH2 (Homo sapiens), sequence (Q12809 whole entry, looked up): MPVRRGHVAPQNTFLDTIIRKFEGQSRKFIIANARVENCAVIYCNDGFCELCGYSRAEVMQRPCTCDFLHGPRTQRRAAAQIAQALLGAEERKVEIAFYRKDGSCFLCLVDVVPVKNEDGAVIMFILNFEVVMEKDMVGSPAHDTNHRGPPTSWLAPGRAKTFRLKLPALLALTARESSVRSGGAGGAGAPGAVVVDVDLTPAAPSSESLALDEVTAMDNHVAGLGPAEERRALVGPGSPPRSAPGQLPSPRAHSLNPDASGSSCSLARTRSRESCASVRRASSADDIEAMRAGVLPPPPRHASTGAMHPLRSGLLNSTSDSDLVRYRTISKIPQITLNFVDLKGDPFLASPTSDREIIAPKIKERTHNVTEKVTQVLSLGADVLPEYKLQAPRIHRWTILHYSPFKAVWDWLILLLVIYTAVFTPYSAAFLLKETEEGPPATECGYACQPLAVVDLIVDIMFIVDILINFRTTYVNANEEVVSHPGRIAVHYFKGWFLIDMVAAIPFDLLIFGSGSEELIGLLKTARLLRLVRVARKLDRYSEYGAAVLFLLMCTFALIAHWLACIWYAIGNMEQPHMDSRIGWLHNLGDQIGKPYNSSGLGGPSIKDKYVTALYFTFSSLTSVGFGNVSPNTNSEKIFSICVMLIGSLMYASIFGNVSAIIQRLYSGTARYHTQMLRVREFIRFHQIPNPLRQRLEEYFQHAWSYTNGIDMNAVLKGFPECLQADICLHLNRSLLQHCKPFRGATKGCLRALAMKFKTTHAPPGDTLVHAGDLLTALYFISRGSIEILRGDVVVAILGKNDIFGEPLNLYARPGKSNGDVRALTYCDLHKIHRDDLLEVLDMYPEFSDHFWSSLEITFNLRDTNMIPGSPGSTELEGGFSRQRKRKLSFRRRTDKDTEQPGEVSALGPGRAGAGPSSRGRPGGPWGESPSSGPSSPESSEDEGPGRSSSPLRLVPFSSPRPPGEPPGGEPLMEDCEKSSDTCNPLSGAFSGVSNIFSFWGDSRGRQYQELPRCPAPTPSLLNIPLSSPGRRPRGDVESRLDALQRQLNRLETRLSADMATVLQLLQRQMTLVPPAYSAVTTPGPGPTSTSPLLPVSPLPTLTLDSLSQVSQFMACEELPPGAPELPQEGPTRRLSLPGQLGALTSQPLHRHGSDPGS
How it was run: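 Thallium served as the potassium surrogate; its influx into dye-loaded U2OS cells carrying the channel was measured by fluorescence over 2 min.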
Also: nearly all actives have a fitted effect of over 50% in size.

Compound	Potency [1]	Potency [2]	Potency [3]	Potency [4]	Potency [5]
CC/C=C\C#N	inactive	inactive	inactive	inactive	
O=Cc1ccccc1[N+](=O)[O-]	inactive		31.7 µM (active)	inactive	inactive
CC(C)N1C(=O)c2ccccc2C1=O	inactive	inactive	35.6 µM (active)	inactive	inactive
O=[N+]([O-])c1ccc(CCO)cc1	inactive	inactive		inactive	
Oc1cc(O)c2c(c1)O[C@H](c1ccc(O)c(O)c1)[C@H](O)C2	inactive	inactive	inactive	inactive	inactive
COc1cc(O)cc(O)c1	inactive	inactive			inactive
COc1cc(C)cc(O)c1	inactive	inactive	35.6 µM (active)	inactive	inactive
CCCCC1CCCCC(=O)O1 (stereo unspecified)	inactive	inactive		inactive	inactive
CCCc1ccccc1O	inactive			inactive	inactive
COC(=O)CCCCCCCCC(=O)OC	inactive		40.1 µM (active)	inactive	inactive
N#CCN(CC#N)CCN(CC#N)CC#N	inactive	inactive		inactive	inactive
CCN(CC)S(=O)(=O)c1ccc(C(=O)O)cc1	38.9 µM (active)		inactive		inactive
NC(=O)c1c(Cl)cccc1Cl	31.7 µM (active)	inactive		31.7 µM (active)	inactive
CN1[C@@H]2CC[C@H]1CC(NC(=O)n1c(=O)[nH]c3ccccc31)C2 (stereo partly specified)	0.776 µM (active)	inactive	inactive	inactive	
CC(C)(O)c1ccccc1	inactive			inactive	inactive
CC(CCO)CCCC(C)(C)O (stereo unspecified)	inactive	inactive		inactive	inactive
Cc1ncc(CSSCc2cnc(C)c(O)c2CO)c(CO)c1O	6.17 µM (active)	8.71 µM (active)			inactive
CC(C=O)Cc1ccc(C(C)C)cc1 (stereo unspecified)	inactive				
